Screening results deposited in PubChem BioAssay by National Center for Advancing Translational Sciences (NCATS).
Most compounds without a hit are left out; they make up all but 14% or so of the library.
AID923: qHTS Assay for Allosteric/Competitive Inhibitors of Caspase-1: Spectroscopic Profiling in AFC Spectral Region | actives 1.1% (n = 75,000) | AID 923, 2007 | compound fluorescence, AFC spectral region (405/520 nm) | Potency, µM (top dose mostly 57.5 µM), without a hit: at the top dose fluorescence increase, most hits filed as activators; note: potency is the fitted concentration of half-maximal effect; 0% is about no effect
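Compound autofluorescence profiled at 405 nm ex/520 nm em during kinetic caspase 1 run (50 nM enzyme, 5 uM Ac-WEHD-AFC, HEPES pH 7.5, 10 mM DTT). Titration up to 57 uM; baseline from regression intercept, normalized to AFC standard curve.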
HSD17B inhib: inhibitors of human HSD17B10 dehydrogenase. Q99714. recombinant HSD17B10, NADH fluorescence kinetic. Potency, µM (series often up to 57.1 µM), for inactives: top-dose activity change, negative = inhibition, actives largely listed as inhibitors. actives 7.6% (n = 75,000). AID 893;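 note: the protocol describes HADH2 (HSD17B10) and not the HSD17B4 of the title; potency is the fitted concentration of half-maximal effect; % is set by controls: 0 for no effect and ±100 for the full control effect; nearly all actives have a fitted effect of over 70% in size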
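Enzyme plus compound, 15 min room temperature; substrate mix added (NAD+ 1 mM, beta-hydroxybutyryl-CoA 90 uM final); plates read kinetically for NADH fluorescence. HADH2 was His-tagged, E. coli-derived, 20 nM.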
4-MU autofl: 4-MU region autofluorescence; compound autofluorescence, 340/450 nm, 4-MU equivalents; hits give high values; max dye-equivalent concentration, M; actives 11% (n = 59,000); AID 589; in the data active = max dye-equivalent concentration above about 10 nM; inconclusive = mostly about 1.1 nM to 9.6 nM
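Compounds in 100 mM Tris, pH 8.0, sat 15 min at room temperature before fluorescence was read at 340 nm excitation/450 nm emission; a per-plate six-point 4-MU standard curve converted signals to dye-equivalent concentration at each compound concentration.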
HADH2 inh: HADH2 (human) dehydrogenase inhibition | Potency, µM (doses to about 57.1 µM), without a hit: at the top dose activity change, negative = inhibition, usual class: inhibitors | actives 3.4% (n = 73,000) | recombinant HADH2, NADH fluorescence, beta-hydroxybutyryl-CoA; note: potency is the fitted concentration of half-maximal effect; % is set by controls: 0 for no effect and ±100 for the full control effect; nearly all actives have a fitted effect of over 60% in size
Target sequence (Q99714 whole entry, looked up, one chain of several): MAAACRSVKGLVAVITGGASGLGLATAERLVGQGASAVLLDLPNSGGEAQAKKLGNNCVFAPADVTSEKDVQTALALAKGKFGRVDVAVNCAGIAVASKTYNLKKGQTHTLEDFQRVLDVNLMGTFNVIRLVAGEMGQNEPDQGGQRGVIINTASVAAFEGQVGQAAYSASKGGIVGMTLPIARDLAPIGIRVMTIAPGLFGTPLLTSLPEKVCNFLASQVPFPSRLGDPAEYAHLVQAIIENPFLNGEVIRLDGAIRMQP
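Buffer 100 mM Tris-HCl pH 9.0/0.01% Tween-20; HADH2 20 nM; NAD+ 1 mM; beta-hydroxybutyryl-CoA 90 uM (all final). 15 min cpd preincubation, RT.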
A350 autofl: compound fluoresces in the Alexa 350 spectral region; Compound autofluorescence, 340/450 nm, Alexa 350 dye-equivalents; hits give high values; max dye-equivalent concentration, M; actives 11% (n = 59,000); AID 590; in the data active = max dye-equivalent concentration above about 10 nM; inconclusive = mostly about 1.1 nM to 9.6 nM
CRE-bla Fsk: modulators of forskolin-stimulated CRE signaling in CHO cells. CHO CRE-bla reporter (cAMP response element driving beta-lactamase), forskolin EC10, beta-lactamase ratio. Potency, µM (series often up to 38.2 µM), for the others: at the top dose activity change, negative = inhibition, hits mostly activators. actives 2.5% (n = 71,000); active = well fitted activation curve with a large enough effect in the signal ratio, with a control signal flat, not every such curve was filed as active; inconclusive = small, poorly fitted or top-dose-only effect, or effect the other way, or a change in a side signal; the % refers to the signal ratio; note: potency is the fitted concentration of half-maximal effect; % of control where 0% means no effect
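Modulation of forskolin signalling: compounds in titration series added with EC10 NKH 477 to CHO cells carrying a CRE-driven beta-lactamase reporter, 3 h, 37C. CCF4 FRET ratio (460/530 nm, ex 405 nm) gives %activity and AC50.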
Starred values were filed as active, the others as inactive; i = inactive; ? = inconclusive; . = no result given; [ ] = another dose, or the depositor's remark. Unless noted, calls come from the whole dose curve; as a rule, active = well fitted curve in the direction sought with a large enough effect; inconclusive = small, poorly fitted or top-dose-only effect, or another doubt; inactive = no such curve, though single readings can be large; an effect the other way counts as inactive or inconclusive.

SMILES | AID923 | HSD17B inhib | 4-MU autofl | HADH2 inh | A350 autofl | CRE-bla Fsk
C#CCCCC(=O)Nc1ccccc1 | -3% | -11% | . | 5% | . | 4%
Cc1nn(Cc2ccc(Cl)c(Cl)c2)c(C)c1NC(=O)c1cc(-c2ccc3c(c2)OCO3)on1 | 2% | -8% | ? | -7% | ? | 10µM*
N[C@@H](Cc1ccc(O)c(I)c1)C(=O)O | -1% | -6% | i | -4% | i | .
C=CCN1CCc2c(cc(O)c(O)c2Br)[C@H](c2ccccc2)C1 | -1% | ? | i | 0.79µM* | i | -7%
N#CC1=C(N)Oc2n[nH]c(-c3ccccc3)c2C12C(=O)Nc1ccccc12 (centres undefined) | 1% | 0% | 1.6e-07M* | 5% | 1.3e-07M* | -3%
Cc1c(-c2ccccc2)c(P(=O)(N2CCOCC2)N2CCOCC2)c2ccccn12 | 8% | 25µM* | 1.2e-06M* | 25µM* | 1.2e-06M* | -3%
C[C@H](CCC(=O)O)[C@H]1CC[C@@H]2[C@@H]3CC[C@H]4C[C@@H](O)CC[C@@]4(C)[C@@H]3C[C@H](O)[C@@]21C | -3%[11.5 µM] | -9%[11.4 µM] | i | 14%[11.4 µM] | i | 1%[7.6 µM]
COc1cc2c(cc1OC)-c1cc(Nc3ccc4c(c3)OCCO4)nc(=O)n1CC2 | 2% | ? | 2.6e-08M* | ? | 3.5e-08M* | 2.5µM*
O=C(NCc1ccco1)c1sc(=S)n2c1[nH]c(=O)c1ccccc12 | 2% | 25µM* | i | 16µM* | i | ?
COC(=O)[C@@H]1C[C@@]1(C)[C@@H](NC(=O)OCc1ccccc1)c1ccccc1 | 20% | -3% | . | -2% | . | ?
CCCn1c(-c2ccc(OC)cc2)nc2nc3ccccc3nc21 | 8% | 3.2µM* | 8.8e-07M* | ? | 1.1e-06M* | 10µM*
Oc1cc(O)c2c(c1)O[C@@H](c1ccc(O)c(O)c1)[C@H](O[C@@]1(c3cc(O)c(O)c(O)c3)Oc3cc(O)cc(O)c3[C@H](O)[C@@H]1O)C2 | 0%[11.5 µM] | ? | ? | 0.63µM* | ? | -7%[7.6 µM]
O=C(Cn1c(=O)sc2ccccc21)NCc1ccccn1 | 3% | 8% | . | -1% | . | -6%
Cn1c(C(=O)NCc2ccccn2)cc2c(=O)n(C)c3ccccc3c21 | 0% | 25µM* | . | 10% | . | 5µM*
COc1ccc2[nH]c(C)c(C(=O)CN3CCOCC3)c2c1 | . | . | i | . | i | .
CCCCC(CCC(=O)Nc1ccccc1C(=O)OCC)C(=O)O (centres undefined) | 1% | 25µM* | i | 19% | i | 0%
COc1ccc(-c2nc(C#N)c(NCC3CCCO3)o2)cc1OC (centres undefined) | 1% | 32µM* | 2.6e-08M* | 1% | 3.1e-08M* | 13µM*
CCOc1cc(NC(=O)C2CCCCC2)c(OCC)cc1NC(=O)c1ccco1 | -1% | -2% | ? | 28% | ? | ?
CC(=O)c1c(C)c2c(n1CCN(C)C)CCCC2 | . | . | 1.5e-07M* | . | 1.6e-07M* | .
COc1cc2c(cc1OC)C(C(=O)Nc1ccc3c(c1)OCCO3)C1c3ccccc3CCN1C2=O (centres undefined) | 0% | -1% | i | -5% | i | 2%
CCc1nc(N)c(C#N)c(-c2ccccc2OC)c1C | 0% | 25µM* | ? | -7% | ? | ?
COc1ccc2c(c1)N(CC[C@H]1CCCCN1C)c1ccccc1S2 | -3%[11.5 µM] | 4%[11.4 µM] | i | 8%[11.4 µM] | i | 16%[7.6 µM]
COC(=O)CSc1nc2sc3c(c2c(=O)n1-c1ccccc1)CCN(C)C3 | 15% | ? | 4.8e-08M* | -16% | 5e-08M* | ?
COc1ccc2cc3cc(C(=O)NCC4CCCO4)oc3nc2c1 (centres undefined) | 3% | 16µM* | 8.6e-06M* | 3.2µM* | 8.2e-06M* | ?
Nc1ccn([C@H]2CC[C@H](CO)O2)c(=O)n1 | . | . | i | -17% | i | -4%
